Assay results published in PubChem BioAssay AID1159580 (chemical genetic matrix, 2015).
Several values for one entry are separate records, joined by “and”; a condition that tells them apart may be missing. Equal values may be shown once. About 2,000 (36%) of roughly 5,500 compounds were called active. Inconclusive results (about 18%) are left out. Rule as the data show it: active = normalized growth mostly below about 0.91 (no sharp cut-off); inconclusive = no clear call, values can overlap the other calls; inactive = mostly above about 0.92. The list shows a part of the results.

Assay: chemical genetic growth profiling, strain panel (AID 1159580);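 also: tested at 20 µM; growth read once vehicle control cultures reached saturation at 30 °C; 1 = growth at the plate median or of vehicle wells; lower values mean less growth of the strain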
Settings: S. cerevisiae deletion strains, growth OD

Measured: normalized growth

C[C@@H]1O[C@@H](OC[C@H]2OC(Oc3c(-c4ccc(O)c(O)c4)oc4cc(O)cc(O)c4c3=O)[C@H](O)[C@@H](O)[C@@H]2O)[C@H](O)[C@H](O)[C@H]1O (stereo not given in full)
active: locus YMR058W, strain fet3, active compounds read low 0.881
inactive: locus YAL013W, strain DEP1, active compounds read low 0.995 | locus YAL021C, strain ccr4, active compounds read low 0.964 | locus YAL026C, strain drs2, active compounds read low 0.993 | locus YAL030W, strain snc1, active compounds read low 0.998 | locus YBL061C, strain skt5, active compounds read low 1.01 | locus YBR009C, strain hhf1, active compounds read low 0.994 | locus YBR021W, strain FUR4, active compounds read low 1.03 | locus YBR023C, strain chs3, active compounds read low 1 | locus YBR171W, strain sec66, active compounds read low 1 | locus YBR229C, strain ROT2, active compounds read low 1.01 | locus YBR231C, strain swc5, active compounds read low 1 | locus YBR279W, strain paf1, active compounds read low 0.996 | locus YCL011C, strain gbp2, active compounds read low 0.98 | locus YCL016C, strain dcc1, active compounds read low 0.982 | locus YCL029C, strain bik1, active compounds read low 0.988 | locus YCL061C, strain MRC1, active compounds read low 1.01 | locus YCL069W, strain vba3, active compounds read low 1.01 | locus YCR088W, strain abp1, active compounds read low 1.01 | locus YDL005C, strain med2, active compounds read low 1 | locus YDL035C, strain GPR1, active compounds read low 0.975 | locus YDL040C, strain nat1, active compounds read low 1 | locus YDL074C, strain BRE1, active compounds read low 0.949 | locus YDL101C, strain DUN1, active compounds read low 1 | locus YDL185W, strain tfp1, active compounds read low 0.941 | locus YDL192W, strain arf1, active compounds read low 0.989 | locus YDR001C, strain nth1, active compounds read low 0.986 | locus YDR069C, strain doa4, active compounds read low 1 | locus YDR101C, strain arx1, active compounds read low 0.983 | locus YDR137W, strain rgp1, active compounds read low 0.974 | locus YDR150W, strain NUM1, active compounds read low 0.996 | locus YDR159W, strain sac3, active compounds read low 1.07 | locus YDR162C, strain NBP2, active compounds read low 1.01 | locus YDR195W, strain ref2 1 | locus YDR297W, strain sur2, active compounds read low 1.01 | locus YDR318W, strain mcm21, active compounds read low 1 | locus YDR334W, strain swr1, active compounds read low 1 | locus YDR335W, strain msn5, active compounds read low 0.979 | locus YDR388W, active compounds read low 1 | locus YDR392W, strain spt3, active compounds read low 0.979 | locus YDR502C, strain sam2, active compounds read low 1.01 | locus YEL003W, strain gim4, active compounds read low 1.01 | locus YEL037C, strain rad23, active compounds read low 1.01 | locus YEL061C, strain CIN8 (second series), active compounds read low 1 | locus YEL061C, strain CIN8, active compounds read low 1.01 | locus YER015W, strain faa2, active compounds read low 0.973 | locus YER016W, strain bim1, active compounds read low 1 | locus YER110C, active compounds read low 0.985 | locus YER111C, strain swi4, active compounds read low 0.994 | locus YER155C, strain BEM2 (second series), active compounds read low 1.09 | locus YER155C, strain BEM2, active compounds read low 1 | locus YER167W, strain BCK2, active compounds read low 1.01 | locus YFR010W, strain ubp6, active compounds read low 1 | locus YGL078C, strain dbp3, active compounds read low 0.971 | locus YGL086W, strain mad1, active compounds read low 0.997 | locus YGL167C, strain pmr1, active compounds read low 0.975 | locus YGL173C, strain kem1, active compounds read low 1.02 | locus YGL227W, strain vid30, active compounds read low 1 | locus YGL240W, strain doc1, active compounds read low 1.04 | locus YGL248W, strain PDE1, active compounds read low 1.03 | locus YGL253W, strain hxk2, active compounds read low 0.991 | locus YGR078C, strain PAC10, active compounds read low 1.03 | locus YGR135W, strain pre9, active compounds read low 1.03 | locus YGR252W, strain gcn5, active compounds read low 1.09 | locus YHR013C, strain ard1, active compounds read low 0.979 | locus YHR027C, strain rpn1, active compounds read low 0.985 | locus YHR030C, strain SLT2, active compounds read low 0.992 and 1.1 | locus YHR079C, strain IRE1 (second series), active compounds read low 0.98 | locus YHR079C, strain IRE1, active compounds read low 1.07 | locus YHR094C, strain hxt1, active compounds read low 0.997 | locus YHR129C, strain ARP1, active compounds read low 1.01 | locus YHR142W, strain chs7, active compounds read low 0.969 | locus YHR200W, strain rpn10, active compounds read low 1 | locus YIL066C, strain RNR3, active compounds read low 1 | locus YIL073C, strain SPO22, active compounds read low 0.99 | locus YIL125W, strain kgd1, active compounds read low 0.994 | locus YIR030C, strain dcg1, active compounds read low 0.997 | locus YJL092W, strain hpr5, active compounds read low 1 | locus YJL095W, strain BCK1 (second series), active compounds read low 1 | locus YJL095W, strain BCK1, active compounds read low 1.07 and 1.06 | locus YJL115W, strain asf1, active compounds read low 0.968 | locus YJL129C, strain trk1, active compounds read low 0.987 | locus YJL134W, strain LCB3, active compounds read low 0.997 | locus YJL154C, strain vps35, active compounds read low 0.999 | locus YJL164C, strain tpk1, active compounds read low 0.974 | locus YJL166W, strain qcr8, active compounds read low 1.02 | locus YJL168C, strain set2, active compounds read low 0.996 | locus YJL187C, strain SWE1 (second series), active compounds read low 1.01 | locus YJL187C, strain SWE1, active compounds read low 0.999 | locus YJR043C, strain POL32, active compounds read low 1 | locus YJR066W, strain TOR1, active compounds read low 1 | locus YJR075W, strain HOC1, active compounds read low 1.02 | locus YKL009W, strain mrt4, active compounds read low 1.11 | locus YKL068W, active compounds read low 0.982 | locus YKL085W, strain MDH1 (second series), active compounds read low 0.992 | locus YKL085W, strain MDH1, active compounds read low 0.992 | locus YKL160W, strain elf1, active compounds read low 0.976 | locus YKR001C, strain vps1, active compounds read low 1.01 | locus YKR026C, strain gcn3, active compounds read low 1 | locus YKR091W, strain srl3, active compounds read low 0.996 | locus YLL001W, strain dnm1, active compounds read low 0.942 | locus YLL026W, active compounds read low 0.997 | locus YLL041C, strain sdh2, active compounds read low 0.995 | locus YLR027C, strain aat2, active compounds read low 1.01 | locus YLR039C, strain RIC1, active compounds read low 0.979 | locus YLR058C, strain SHM2, active compounds read low 1.03 | locus YLR102C, strain apc9, active compounds read low 1 | locus YLR113W, strain HOG1, active compounds read low 1.03 | locus YLR221C, strain rsa3, active compounds read low 1.06 | locus YLR258W, strain gsy2, active compounds read low 1.02 | locus YLR262C, strain YPT6 (second series), active compounds read low 1.03 | locus YLR262C, strain YPT6, active compounds read low 0.99 | locus YLR268W, strain sec22, active compounds read low 0.977 | locus YLR320W, strain mms22, active compounds read low 1.08 | locus YLR330W, strain CHS5, active compounds read low 0.999 | locus YLR342W, strain FKS1 (second series), active compounds read low 1 | locus YLR342W, strain FKS1, active compounds read low 1.01 | locus YLR357W, strain rsc2, active compounds read low 0.955 | locus YLR370C, strain arc18, active compounds read low 1.01 | locus YLR371W, strain rom2, active compounds read low 0.995 | locus YLR384C, strain iki3, active compounds read low 0.993 | locus YLR418C, strain cdc73, active compounds read low 1.03 | locus YML016C, strain PPZ1, active compounds read low 1.01 | locus YML032C, strain rad52, active compounds read low 1.03 | locus YML120C, strain ndi1, active compounds read low 0.972 | locus YML124C, strain tub3, active compounds read low 0.993 | locus YMR078C, strain ctf18, active compounds read low 0.999 | locus YMR125W, strain sto1, active compounds read low 0.965 | locus YMR129W, active compounds read low 1.01 | locus YMR205C, strain PFK2, active compounds read low 1 | locus YMR223W, strain ubp8, active compounds read low 1.01 | locus YMR231W, strain pep5, active compounds read low 1 | locus YMR307W, strain GAS1, active compounds read low 1.03 | locus YNL067W, strain RPL9B, active compounds read low 1.01 | locus YNL071W, strain lat1, active compounds read low 1.02 | locus YNL183C, strain NPR1, active compounds read low 0.999 | locus YNL209W, strain ssb2, active compounds read low 0.939 | locus YNL233W, strain BNI4, active compounds read low 1.02 | locus YNL248C, strain rpa49, active compounds read low 1.01 | locus YNL250W, strain rad50, active compounds read low 0.963 | locus YNL271C, strain bni1, active compounds read low 0.987 | locus YNL298W, strain CLA4, active compounds read low 0.982 | locus YNL307C, strain MCK1, active compounds read low 0.987 | locus YNL322C, strain KRE1 (second series), active compounds read low 0.997 | locus YNL322C, strain KRE1, active compounds read low 1.01 | locus YNR049C, strain mso1, active compounds read low 0.998 | locus YNR052C, strain pop2, active compounds read low 1.01 | locus YOL006C, strain TOP1, active compounds read low 1.03 | locus YOL012C, strain htz1 0.939 | locus YOL147C, strain pex11, active compounds read low 1 | locus YOR001W, strain rrp6, active compounds read low 1.03 | locus YOR061W, strain CKA2, active compounds read low 1.01 | locus YOR069W, strain VPS5, active compounds read low 0.994 | locus YOR070C, strain gyp1, active compounds read low 0.999 | locus YOR080W, strain dia2, active compounds read low 1.01 | locus YOR083W, strain WHI5, active compounds read low 0.97 | locus YOR106W, strain vam3, active compounds read low 0.877 | locus YOR136W, strain idh2, active compounds read low 0.99 | locus YOR144C, strain elg1, active compounds read low 1.01 | locus YOR184W, strain ser1, active compounds read low 1 | locus YOR231W, strain MKK1, active compounds read low 1.05 | locus YOR265W, strain rbl2, active compounds read low 1.01 | locus YOR270C, strain vph1, active compounds read low 1 | locus YOR290C, strain snf2, active compounds read low 0.959 | locus YOR316C, strain cot1, active compounds read low 0.999 | locus YPL051W, strain arl3, active compounds read low 0.971 | locus YPL078C, strain atp4, active compounds read low 0.941 | locus YPL106C, strain sse1, active compounds read low 0.999 | locus YPL240C, strain hsp82, active compounds read low 1 | locus YPL256C, strain CLN2, active compounds read low 1.09 | locus YPR119W, strain clb2, active compounds read low 1 | locus YPR141C, strain kar3, active compounds read low 0.994 | locus YPR163C, strain tif3, active compounds read low 0.998 | locus YPR167C, strain met16, active compounds read low 0.991 | strain wtn01, active compounds read low 0.975
